This note sets out measurements from PubChem BioAssay AID1220 (Sanford-Burnham Center for Chemical Genomics, 2008).

Molecules are shown by their SMILES. The whole screen tested about 190,000 compounds, of which about 1,300 (0.68%) were called active. The list comes from a sample in which actives are over-represented; it also holds similar structures and randomly drawn compounds. A number with no mark means an inactive call. Rule as the data show it: active = inhibition above about 50%; inactive = the rest.

Mannose-6-phosphate isomerase (Homo sapiens), sequence (P34949 whole entry, looked up): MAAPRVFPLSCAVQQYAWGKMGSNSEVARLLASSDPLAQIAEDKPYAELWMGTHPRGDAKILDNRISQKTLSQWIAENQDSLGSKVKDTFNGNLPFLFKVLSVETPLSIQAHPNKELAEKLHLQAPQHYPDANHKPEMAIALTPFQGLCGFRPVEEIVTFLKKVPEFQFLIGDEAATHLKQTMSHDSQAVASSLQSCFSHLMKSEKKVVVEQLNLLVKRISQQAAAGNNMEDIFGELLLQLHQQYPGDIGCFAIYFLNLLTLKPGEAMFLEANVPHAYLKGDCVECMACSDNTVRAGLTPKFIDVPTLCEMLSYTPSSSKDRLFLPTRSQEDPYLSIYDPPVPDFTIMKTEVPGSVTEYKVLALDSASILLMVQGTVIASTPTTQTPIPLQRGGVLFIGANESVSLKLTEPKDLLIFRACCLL

The assay has as its target Mannose-6-phosphate isomerase (Homo sapiens) (UniProt P34949). Put plainly: human PMI inhibitors, high substrate, primary screen, biochemical, fluorescence intensity, high mannose 6-phosphate (AID 1220). The note with it: recombinant PMI enzyme, coupled fluorescence intensity; at 20 µM; stronger effect = higher value.
Regarding `Cc1cccc(C)c1NC(=O)CC1SC2=NCCN2C1=O` (stereo not given), the inhibition (in general, the relative decrease from the control value, in per cent) was 6.8%. As to `COc1cc(CN2CCN(Cc3ccc(C)cc3)CC2)c([N+](=O)[O-])cc1OC`, the inhibition is 61.5% (active). Consider `CC(=O)N1N=C(c2cccc([N+](=O)[O-])c2)OC1c1cccc(Br)c1` (stereo not given), for which the inhibition was 4.5%.

As for `CC1(C)CC(=O)C2=C(C1)Nc1ccccc1NC2c1cccnc1` (stereo not given), the inhibition was -11.6%. With `COc1ccc(O)c(C=Nc2cc(C)on2)c1`, the inhibition is 23.9%. Consider `COC(=O)N/N=C/c1cn(Cc2ccccc2Cl)c2ccccc12`, for which the inhibition is 16.8%.

`CCC(C)C(=O)N1c2ccccc2C(=C2SC(C(=O)OC)=C(C(=O)OC)S2)C(=S)C1(C)C` (stereo not given): the inhibition is 48.7%. Consider `Cc1cccc(C=Nc2ccc3c4c(cccc24)CC3)c1O`, for which the inhibition was 45.4%. With `Nc1ccc2[nH]ncc2c1`, the inhibition was 48.1%. With `O=C(CCNc1ccc(Cc2ccncc2)cc1)c1cccc([N+](=O)[O-])c1`, the inhibition was 47.7%.

On to `COc1ccc(C(=O)Nc2ccc3c(c2)OCCO3)cc1`, for which the inhibition was -6.5%. For the compound `N#C/C(=C/c1ccc(N2CCOCC2)o1)c1ccc(Cl)cc1`, the inhibition was 42.5%. `Cc1ccccc1NC(=S)N1CCOCC1`: the inhibition was -2.1%. In the case of `N#Cc1ccsc1NC(=O)CN1CCN(c2ccc(O)cc2)CC1` it was 54.7% (active); in that of `CCOC(=O)C1=C(c2ccccc2)NC(SC)=C(C#N)C1c1cccnc1` (stereo not given), 3.3%; in that of `CCOC(=O)c1nn(-c2ccccc2)c(=O)c2c(N)scc12`, 63.3% (active). In the case of `O=C(CSc1ccc2nnc(-c3ccccc3)n2n1)NCc1ccc2c(c1)OCO2` it was 2.7%. For the compound `Cc1ccc2c(c1)/C(=N/N1C(=O)c3ccccc3C1=O)C(=O)N2`, the inhibition is 8.4%.

As to `CCc1c(C(C)S(=O)(=O)c2ccc(C)cc2)[nH]c(=O)n1-c1ccc(OC(F)(F)F)cc1` (stereo not given), the inhibition was -28.2%. As for `COc1cc(C2C(C(C)=O)=C(O)C(=O)N2CCc2c[nH]c3ccccc23)ccc1O` (stereo not given), the inhibition was 21.6%. `CCOC(=O)N1CCC2(CC1)C(C#N)=C(N)Oc1c2c(C)nn1-c1cccc(Cl)c1`: the inhibition is -99.5%.

With `COc1ccc(CC(=O)Nc2ccc(-c3cn4ccc(C)cc4n3)cc2)cc1`, the inhibition is -1.3%. Then `Nc1cc(-c2ccc(Br)cc2)nn1S(=O)(=O)c1cccc2nsnc12`, with 11.3%; and `O=C(CSCc1ccccc1)N1CCN(Cc2ccc3c(c2)OCO3)CC1`, with 9.8%; and `Cc1cc(NC(=O)COc2cccc(C)c2C)no1`, with 4.6%. For `Cc1ccc(OCCn2c(Br)nc3c2c(=O)n(C)c(=O)n3C)cc1`, the inhibition was 52.7% (active). Take `CC(NC(=O)c1cc2ccccc2o1)c1ccccc1` (stereo not given): the inhibition is -9.3%.

Turning to `COc1ccc(NC(=S)NCC2CCN(c3ccc(OC)cc3)C2)cc1` (stereo not given), the inhibition was 55.3% (active). As for `Oc1ccc(Br)cc1C=Nc1ccc(Cl)cc1`, the inhibition is 13.7%. For `Cc1ccc(CN(Cc2cc3cc4c(cc3[nH]c2=O)OCCO4)Cc2nnnn2Cc2ccco2)cc1`, the inhibition was 17.2%. Then `COc1cc(OC)c(C2CC(=O)N3CN(c4ccccc4)CSC3=C2C#N)cc1OC` (stereo not given), with 31.4%; and `O=S(=O)(c1ccc(Cl)cc1)N1CCN(Cc2ccc(O)c3ncccc23)CC1`, with 45.3%. For `CCOc1ccccc1OCCNC1CCCC1`, the inhibition is -5%. With `Cc1ccc(C2C(C#N)=C(N)Oc3c2sc2ccccc32)o1` (stereo not given), the inhibition was 57.5% (active). As to `CCOc1ccc(N(Cc2cc3cc(OC)ccc3[nH]c2=O)C(=O)C2CCCO2)cc1` (stereo not given), the inhibition was 13.8%. `Cc1ccc(-c2cnc(-c3ccncc3)o2)cc1`: the inhibition was -3.1%. Then `CCCOC1(NC(=O)c2ccccc2)C(C)=CC(=O)C=C1C`, with 55.4% (active); and `O=C(CSc1nnc(COc2ccccc2)n1Cc1ccco1)NCc1ccco1`, with 2.2%; and `Cc1[nH]nc2ncc(C(=O)c3cc(F)ccc3O)cc12`, with -5.1%. On to `N#Cc1cccc(N=c2ssnc2Cl)c1`, for which the inhibition was 43%. Turning to `Cc1ccc(SC(C)C(=O)NCc2ccncc2)cc1` (stereo not given), the inhibition was 11.4%. `O=C1c2ccccc2-n2c1nc1ccccc1c2=O`: the inhibition is 50.7% (active). As for `COc1ccc2[nH]c(=O)c(CNc3cccc(C)c3)cc2c1`, the inhibition was 55.1% (active). For the compound `Nc1c(O)ccc2c1C(=O)c1ccccc1C2=O`, the inhibition is 5.1%. For the compound `CCOC(=O)C1(Cc2ccccc2C)CCCN(Cc2cc(OC)c(O)c(OC)c2)C1` (stereo not given), the inhibition was 65.5% (active). For `Clc1cccc(-c2nnc3sc(-c4ccc5c(c4)OCO5)nn23)c1`, the inhibition is 6%. `O=C(CCCNC(=O)/C(=C\c1ccc(F)cc1)NC(=O)c1ccccc1)OCc1ccccc1`: the inhibition is 3.3%. Regarding `COc1ccc(/C(=C/Nc2cccc(Br)c2)C(C)=O)cc1OC`, the inhibition was 4.4%. As to `Cc1cc(O)ccc1N=Cc1c(C(F)(F)F)[nH][nH]c1=O`, the inhibition is 62.2% (active). Take `CC(C)c1ccc(CNC(=O)C(=O)Nc2nccs2)cc1`: the inhibition was -3.8%. In the case of `CCCCNC(=O)c1onc(CSc2cc(C)cc(C)c2)c1C(=O)O`, the inhibition is -4%. As to `O=C(NC1CCCCC1)c1ccc(NS(=O)(=O)c2cccc3cccnc23)cc1`, the inhibition is -3.4%.

For the compound `COCCOC(=O)C1=C(C)N=C2SCCC(=O)N2C1c1cccc(Br)c1` (stereo not given), the inhibition was 1.8%. With `CCN(CC)C(=O)c1ccc(Cn2cc([N+](=O)[O-])cn2)o1`, the inhibition is 0%. As to `Cc1onc(-c2c(F)cccc2Cl)c1C(=O)N1CCCc2ccccc21`, the inhibition was 4.2%. On to `CC(=O)c1cc2c(cc1NC(=O)CCc1ccccc1)OCO2`, for which the inhibition is 0.5%. `CCCN1C(=O)/C(=C/C=C2\N(CC)c3ccccc3C2(C)C)SC1=S`: the inhibition was 10.7%. In the case of `CCOc1ccc(N(CC(=O)N/N=C/c2cccnc2)S(C)(=O)=O)cc1` it was -3.8%; in that of `Cc1nn2c(=O)c(NC(=O)c3ccc(Cl)cc3)cnc2s1`, 0.6%. In the case of `CCOC(=O)N1CCN(C(=O)Nc2ccc3nc(-c4ccccn4)c(-c4ccccn4)nc3c2)CC1` it was 25.7%; in that of `O=c1c2c([N+](=O)[O-])cc([N+](=O)[O-])cc2sn1-c1ccc(Br)cc1`, 104% (active). In the case of `CCc1ccc(C(=O)CN2C(=O)C(C)N(c3ccc(C)cc3)C2=O)cc1` (stereo not given) it was 4.9%. For `Clc1cccc(-c2ccc(/C=N/n3cnnc3)o2)c1Cl`, the inhibition was 1.1%. Then `O=C(COC(=O)c1sc2cc(F)ccc2c1Cl)Nc1ncc(Cl)cc1Cl`, with 13.4%; and `COc1ccc(C2C3=C(Nc4ncnn42)c2ccccc2CCC3)cc1` (stereo not given), with 3.7%; and `CC1(C)OC(C)(C)/C(=C/Nc2ccc(O)cc2)C1=O`, with 52.5% (active). For the compound `CSc1ccccc1NC(=O)c1onc(C)c1Cl`, the inhibition was -2.4%. As to `O=C(COC(=O)Cc1ccccc1[N+](=O)[O-])NCC1CCCCC1`, the inhibition is -5.7%.

Take `Cc1ccc(N=Cc2c(O)[nH]c3ccccc23)c([N+](=O)[O-])c1`: the inhibition is -4.1%. Turning to `CC(C)OC(=O)c1ccc(NC(=O)c2ccco2)cc1`, the inhibition was 6.2%. Take `CCCN1CCC(NC(=S)Nc2ccc(OC)c(OC)c2)CC1`: the inhibition was -3%. In the case of `Cc1ccc(OCC(=O)c2cc(C)n(Cc3cccs3)c2C)c([N+](=O)[O-])n1` it was 26.4%; in that of `O=C(O)C1CCCCC1C(=O)Nc1ccccc1F` (stereo not given), 7%; in that of `N#CC(C#N)=C1C=C2C=C(N3CCCCCC3)CCC2CC1` (stereo not given), 50.6% (active). In the case of `Cn1cccc1/C=N/NC(=O)C12CC3CC(CC(C3)C1)C2` it was 2.4%.

For the compound `CCOc1cc2[nH]c(=O)n(CCCN3CCN(c4ccc(OC)cc4)CC3)c(=O)c2cc1OCC`, the inhibition is 21.4%. In the case of `CC1CCCN(S(=O)(=O)c2ccc(S(=O)(=O)N3CCC4(CC3)OCCO4)cc2)C1` (stereo not given), the inhibition is 2.2%. With `Oc1c(C=Nc2cccc3cccnc23)sc2ccccc12`, the inhibition was -3.1%.

On to `Cc1nc(Nc2ccc(Cl)cc2)c2nnn(Cc3ccccc3)c2n1`, for which the inhibition is 3.1%. With `COc1ccc(N2CCN(C(=O)COc3ccc4ccccc4c3)CC2)cc1`, the inhibition was 6.1%.

As to `COc1ccc(N2CCn3c2nc2c3c(=O)n(CCCc3ccccc3)c(=O)n2C)cc1`, the inhibition was -5.3%. In the case of `CN(C)c1ccc(C=Nc2ccc(N(C)C)cc2)cc1` it was 59.2% (active); in that of `O=C(O)/C(=C\c1ccc(Br)cc1)c1ccc(S(=O)(=O)N2CCCCC2)s1`, 3.7%. Take `COc1ccc(Cl)c(NC(=O)Cn2nnc(-c3ccccc3N)n2)c1`: the inhibition was -3.6%. On to `C(=N\Nc1nc(N2CCCCCC2)nc(N2CCCCCC2)n1)/c1ccccc1`, for which the inhibition was 23.1%. For `O=[N+]([O-])c1c(NCCCO)cc(N2CCN(Cc3ccc4c(c3)OCO4)CC2)c2nonc12`, the inhibition is 45.2%. Take `O=C(CC1(O)C(=O)N(Cc2cccc3ccccc23)c2ccccc21)c1cccnc1` (stereo not given): the inhibition was 2.3%. As to `Cc1ccc(-c2nnc(-c3ccccc3)c(-c3ccccc3)n2)cc1`, the inhibition was -0.5%. As to `O=C(OCCN1CCOCC1)c1cccs1`, the inhibition was 9%.

In the case of `O=C1C2C3C=CC(CC3)C2C(=O)N1/N=C/c1c(O)ccc2ccccc12` (stereo not given), the inhibition is 70.3% (active). For the compound `COC(=O)COc1ccc(S(=O)(=O)N2CCN(c3ccccc3)CC2)cc1`, the inhibition was -8.3%. As for `N#Cc1cc(Oc2ccccc2)c(-n2nnc3ccccc32)cc1C#N`, the inhibition was 3.1%. Then `COc1ccc(/C=N/c2oc(C)c(C)c2C#N)c(OC)c1`, with 51.5% (active). Turning to `Cc1ccc(N=Cc2sccc2C)cc1C`, the inhibition is 8.8%. On to `CC(C)(C)C1CCc2c(sc(NC(=O)CSc3nnc(-c4ccccc4)o3)c2C#N)C1` (stereo not given), for which the inhibition was 15.1%. As for `CCN(CC)CCCNC(=O)CSc1c2c(nc3cc(Cl)ccc13)CCCC2`, the inhibition is -5.8%.

`COC(=O)CNC(=O)c1cccc(Cl)c1`: the inhibition was -5%. In the case of `Cc1ccc(NC(=S)N(Cc2ccco2)C2CCN(C(C)C)CC2)cc1` it was -8.2%; in that of `N#CC(C#N)=Cc1cccn1-c1ccc(S(N)(=O)=O)cc1`, 0%. As to `O=C(CCS(=O)(=O)Cc1ccc(Cl)cc1)NCCCN1CCOCC1`, the inhibition is 4.1%.
